DAX1 inh-1 = inhibitors of human orphan nuclear receptor DAX1 (NR0B1); P51843; AID 504766; inhibition, % at 6.75 µM; HEK293 Gal4-DAX1 luciferase reporter, luminescence; 0.99% of 340,000 active;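 active means inhibition above the mean over all tested compounds plus 3 SD, cut at about 4.2% in these data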;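 further: 0% = DAX1-transfected cells with DMSO and 100% = empty-vector control cells with DMSO; inhibition shows as a rise in luminescence from relieved DAX1 repression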
Target sequence (P51843 207-470 limits assumed): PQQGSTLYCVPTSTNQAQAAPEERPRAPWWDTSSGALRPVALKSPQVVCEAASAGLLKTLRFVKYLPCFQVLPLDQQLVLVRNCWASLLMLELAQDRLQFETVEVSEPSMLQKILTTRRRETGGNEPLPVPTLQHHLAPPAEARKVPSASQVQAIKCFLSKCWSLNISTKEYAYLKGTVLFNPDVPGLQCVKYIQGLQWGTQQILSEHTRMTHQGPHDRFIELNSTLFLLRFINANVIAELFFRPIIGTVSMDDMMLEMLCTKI
hcDAF-12 act = H. contortus DAF-12 activation, primary screen; activation, % at 6.8 µM; 1.4% of 370,000 active; HEK293 hcDAF-12 lit1-tk-luc reporter, luminescence; 0% DMSO, 100% Δ7-dafachronic acid;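 active means activation above the mean of all tested compounds plus 3 SD, cut at about 5.5% in these data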;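 further: 100% = response to 3 µM Δ7-dafachronic acid high control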
ssDAF-12 act = activates DAF-12 receptor from parasite S. stercoralis. HEK293 ssDAF-12/GRIP1 lit1-tk-luc reporter, luminescence; % of 3 µM dafachronic acid response. activation, % at 6.8 µM. 1% of 370,000 active. AID 652126;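 active means activation above the mean over all tested compounds plus 3 SD, cut at about 0.9% in these data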;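 further: 0% = DMSO-only wells and 100% = 3 µM delta7-dafachronic acid wells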
SMARCA2 activ = increases SMARCA2 function in MMTV reporter cells; activation, % at 9.1 µM; 1% of 370,000 active; MG213 cells, MMTV-luciferase reporter, dexamethasone, overnight; AID 652017; in the data active means activation above about 7.8%;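 further: 0% = vehicle wells and 100% = reference activator wells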
DAX1 inh-2 = blocks DAX1 repression of SF-1 activated StAR promoter; HEK293T StAR-luciferase reporter, SF-1/DAX-1 repression relief; inhibition, % at 6.8 µM; 1.1% of 370,000 active;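 active means inhibition above the mean over all tested compounds plus 3 SD, cut at about 3.6% in these data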;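 further: 0% = DAX-1 cells with DMSO and 100% = cells lacking DAX-1 with DMSO; higher inhibition means more luminescence from relief of DAX-1 repression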
hgDAF12 agonist = hgDAF-12 agonism, primary luciferase screen; 1.8% of 370,000 active; activation, % at 6.8 µM; AID 687014; HEK293 GAL4-hgDAF12 UAS-luciferase reporter, agonist luminescence; normalized to butyrate control;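 active means activation above a cutoff set at the mean of all screened compounds plus 3 SD, cut at about 10% in these data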;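 further: 0% = DMSO wells and 100% = sodium butyrate wells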
SMARCA2 act conf = SMARCA2 activation, confirmation screen | shares compounds with SMARCA2 activ | MG213 cells, MMTV-luciferase with dexamethasone, luminescence, overnight; MG213 cells expressing E1A, Rb sequestered; DMSO wells 0%, reference activator 100% | activation, % at 9.1 µM | 30% of 3,500 active | AID 652260;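 active means activation above its plate's cutoff, the mean activation of tested wells plus 3 SD, cut at about 7.9% in these data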
VP16 Luc act = activates GAL4-VP16 luciferase, flagging SMARCA2 activator hits | 41% of 3,500 active | AID 686939 | HEK293 GAL4-VP16 pG5luc reporter, luciferase luminescence; scaled: DMSO wells 0%, SAHA wells 100% | shares compounds with SMARCA2 activ | activation, % at 9.1 µM;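 active means activation above the solvent-only control well mean plus 3 SD, averaged across control plates, cut at about 5.2% in these data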
Numbers without * were called inactive; . = no result shown. In the library only some 4.8% were active in any assay of this set; here they are far more common.

SMILES | DAX1 inh-1 | hcDAF-12 act | ssDAF-12 act | SMARCA2 activ | DAX1 inh-2 | hgDAF12 agonist | SMARCA2 act conf | VP16 Luc act
C=C1c2ccccc2NC(=O)N1c1ccc(OC)cc1 | 1.3 | 0.1 | -0.8 | 9.1* | 2.9 | 10.0 | 13.3* | 3.5
CC(C)(C)c1nc(SCC(=O)NC2CCCC2)c2ccccc2n1 | 0.4 | -0.6 | -1.1 | -2.6 | 0.3 | -0.4 | . | .
CC1=C/C(=N\NC(=S)Nc2cccnc2)CC(C)(C)C1 | -1.5 | -1.4 | -1.4 | 8.1* | -1.9 | -3.5 | -12.2 | 21.1*
CCNC(=O)NC1(C(=O)Nc2ccc3c(c2)OCCO3)CCCCC1 | 1.0 | 0.2 | -1.1 | -5.8 | -0.3 | -2.9 | . | .
Cc1cc(C(=O)N/N=C/c2cccc(OC(=O)c3cccc(Br)c3)c2)n[nH]1 | 0.7 | 0.6 | -0.4 | -2.4 | 1.5 | 1.9 | . | .
COc1ccc(C(=O)NC(=S)NCc2cccnc2)cc1Br | -0.9 | -1.6 | -2.0 | -4.2 | -1.4 | -5.0 | . | .
Cc1cc(-n2cnnn2)ccc1C(C)C | 1.9 | -1.1 | -1.4 | 8.5* | 0.2 | 2.9 | 3.4 | 1.6
CN1CCC(=NNC(=O)C(=O)Nc2ccccc2)CC1 | 0.9 | 1.3 | -1.3 | 8.2* | 0.9 | 2.9 | 6.2 | 1.8
O=C(CCS(=O)(=O)c1ccccc1)Nc1cccc(-c2nc3ccccc3s2)c1 | 0.2 | 2.8 | -1.6 | -1.2 | 1.8 | 5.1 | . | .
O=C(Nc1cccc(-c2ccc(N3CCOCC3)nn2)c1)c1cccc(Cl)c1 | 0.8 | 3.3 | -1.1 | 9.4* | -0.2 | 3.8 | 5.3 | 7.0*
O=C(CCn1nnc(-c2cccs2)n1)N1CCCCC1 | . | -1.0 | -0.6 | 9.0* | 1.6 | 4.6 | 3.3 | -1.1
COc1ccc(-c2cn3cccnc3n2)cc1Br | 1.9 | -2.6 | -1.3 | 2.0 | -0.1 | 1.8 | . | .
COc1ccc2nc(-c3ccc(CN4CCC(c5nc6ccccc6[nH]5)CC4)cc3)c(-c3ccccc3)nc2c1 | . | -2.8 | -2.1 | 7.5 | -2.8 | -0.8 | . | .
CC(/C=N/NC(=O)c1cc(C2CC2)[nH]n1)=C\c1ccccc1 | 0.6 | 0.4 | -1.3 | -1.6 | 0.6 | -1.2 | . | .
Cc1cccc(C)c1NC(=O)CNC(=O)c1cnccn1 | 0.8 | 0.1 | -1.2 | -1.9 | 0.5 | 0.8 | . | .
COc1cc(/C=N/NC(=O)c2ccncc2)ccc1OCC(=O)Nc1ccccc1 | 3.6 | 1.5 | -0.7 | -0.7 | 0.3 | 3.9 | . | .
O=C(NCc1ccco1)/C(=C/C=C/c1ccccc1)NC(=O)c1ccco1 | 2.2 | -1.8 | -1.9 | 0.0 | 0.0 | -3.3 | . | .
O=C(CNC(=O)c1ccccc1Br)N/N=C/c1cc(Br)ccc1O | 0.5 | -3.5 | -0.7 | -3.9 | -1.3 | -10.1 | . | .
Cc1ccc(C(=O)COc2cc(C)nc3nncn23)cc1 | -0.5 | -1.2 | -1.0 | 10.9* | 0.1 | -1.4 | -1.5 | 2.0
Cc1cc(-c2ccc(Br)cc2)n2nc(C)cc2n1 | 0.4 | -2.1 | -1.0 | -4.0 | -0.8 | 1.0 | . | .
COc1ccc(NC(=O)COC(=O)Cc2coc3cc(OC)ccc23)c(OC)c1 | -0.7 | -0.3 | -0.9 | 2.4 | -0.6 | 0.5 | . | .
O=C(NCCCNCCCNC(=O)c1ccccn1)c1ccccn1 | 2.0 | -0.8 | -1.1 | 11.8* | 0.1 | 0.7 | -3.2 | 1.0
Cc1cc2nc(-c3cccnc3SCC(=O)NC(C)C)[nH]c2cc1C | 0.8 | 4.4 | -0.3 | 10.6* | 4.1* | 9.6 | 8.4* | 8.9*
COc1cc2c(cc1OC)-c1cc(Nc3ccccc3Br)nc(=O)n1CC2 | 1.4 | -4.8 | -1.6 | 12.7* | -0.7 | -3.6 | 8.6* | 15.6*
COc1cc(C)ccc1OCc1cc(C(=O)N2CCN(C)C[C@@H]2c2ccccc2)no1 | 0.9 | 1.0 | -0.6 | 8.7* | -0.1 | 4.1 | 3.9 | 2.1
SMILES | DAX1 inh-1 | hcDAF-12 act | ssDAF-12 act | SMARCA2 activ | DAX1 inh-2 | hgDAF12 agonist | SMARCA2 act conf | VP16 Luc act
CCN(CC)CCNC(=O)C(=O)Nc1cc2c3c(c1)CCN3C(=O)CC2 | 0.6 | 0.6 | -0.2 | 1.5 | 0.1 | 3.4 | . | .
Clc1ccc(/C=N/Nc2nc(Cl)nc3ccccc23)cc1 | 3.7 | 3.7 | -0.7 | 11.9* | 1.5 | 9.8 | 2.8 | 0.9
CCC(=O)Nc1ccc(NC(=O)CSc2nnnn2-c2cccnc2)cc1C | -0.1 | -0.3 | -1.4 | 9.7* | 0.1 | -3.2 | -2.1 | 0.9
CCN1C(=O)/C(=C/C=C2/Sc3ccccc3N2CCO)SC1=S | 0.0 | -0.3 | -1.2 | 0.5 | 1.8 | -0.7 | . | .
Fc1cccc(-c2cc3nc4c(c(NCc5ccco5)n3n2)CCCC4)c1 | 2.6 | 3.0 | -0.4 | 8.4* | 4.2* | 10.6* | 7.6 | 10.6*
CN(CCCNC(=O)CCCOc1cc(=O)n(C)c2ccccc12)Cc1ccccc1 | 2.8 | 1.1 | -1.2 | 9.6* | 0.2 | 0.3 | 1.7 | 3.0
O=c1c(C(c2ccc(F)cc2)c2c(O)nc3n(c2=O)CCS3)c(O)nc2n1CCS2 | -1.9 | -1.4 | -1.0 | 9.3* | -0.1 | 0.9 | 5.4 | 1.3
Cc1cccc(NC(=S)N2CCN(c3ccccn3)CC2)c1 | -0.4 | -1.8 | -0.8 | -0.3 | 0.3 | 0.6 | . | .
O=C(Nc1ccc(F)cc1)C(c1ccncc1)N1CCN(CC(=O)N2CCCC2)CC1 (configuration not stated) | . | 0.8 | -1.4 | -0.3 | -0.7 | -0.3 | . | .
Cc1cc(Cl)c2oc(C(=O)NCC(C)(C)N3CCOCC3)c(C)c2c1 | 0.3 | -2.2 | -1.1 | 9.3* | 0.3 | -2.5 | 3.9 | 5.2*
S=C(NC1CCCC1)N1CCOCC1 | -0.7 | -0.1 | -1.4 | 8.2* | -0.1 | 0.1 | -1.7 | 1.8
COc1ccccc1CNC(=O)Cc1ccccc1 | 1.6 | 0.2 | -0.5 | 9.5* | 0.5 | 8.7 | 2.5 | 4.8
O=C(Nc1ccc2[nH]ncc2c1)c1ccccc1 | 2.3 | 2.5 | -0.4 | 3.0 | 1.0 | 7.4 | . | .
O=C1SC(Cc2ccccc2)C(=O)N1c1ccccc1 (configuration not stated) | . | -1.0 | 0.0 | 8.3* | -0.4 | -1.0 | -4.4 | 0.0
COc1nccc(C(F)(F)F)c1C(=O)NC(=O)Nc1c(C)cccc1C | 0.3 | 0.6 | -1.1 | -2.6 | 0.2 | -1.0 | . | .
O=C1CN(c2nc(-c3cccnc3)nc3sc4c(c23)CCCC4)CCN1 | -1.1 | -3.4 | -2.2 | 3.8 | -0.9 | -2.1 | . | .
Nc1nc2cc(S(=O)(=O)NC3=NCCCCC3)ccc2s1 | 3.2 | -2.1 | -0.9 | 9.8* | -1.3 | -3.1 | -2.4 | 0.0

Screening data (PubChem BioAssay)
